Where “and” joins values, the source holds several entries; their conditions need not be identical. Identical values can stand only once. Results filed as inconclusive are left out. Some compounds were tested as several samples or in several runs, with calls that do not always agree. Calls of active or inactive are those of the source. The calls were made as follows, unless noted: active = hit-call score of the fitted dose curve at least 0.9, where 1 is the maximum; inactive = score below 0.9.
Tests used:
[1] = target: Nuclear respiratory factor 1 (Homo sapiens) (UniProt Q16656); experiment: ATG_NRF1_CIS: Attagene CIS-FACTORIAL HepG2 Assay for human Nuclear Respiratory Factor 1 (NRF1) Orphan Gene (AID 2282987); settings: HepG2 NRF1 cis-element reporter, Attagene multiplex; actives raise or lower the signal
How it was run: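 Human hepatoma HepG2 cells carrying transfected promoter-regulated reporter units were incubated with test chemicals for 24 h. Reporter transcripts were measured by RT-PCR plus capillary electrophoresis, and endpoints derived by bidirectional fitting with DMSO as baseline.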

[2] = ATG_NFI_CIS: Attagene CIS-FACTORIAL HepG2 Assay for human Nuclear Factor I (NFI) (AID 2282989); settings: HepG2 cis-regulatory reporter, NFI response element transcription; actives raise or lower the signal
How it was run: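 Cells: human liver HepG2, transiently transfected with promoter-regulated reporter transcription units. Exposure 24 h. Detection: fluorescent RT-PCR products separated by capillary electrophoresis, normalised to DMSO negative control.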

[3] = target: Myc proto-oncogene protein (Homo sapiens) (UniProt P01106); experiment: ATG_Myc_CIS: Attagene CIS-FACTORIAL HepG2 Assay for human Myelocytomatosis (Myc) Proto-Oncogene Transcription Factor (AID 2282990); settings: HepG2, Attagene cis-reporter transcription factor activity; actives raise or lower the signal
How it was run: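 After 24 h chemical treatment of HepG2 cells carrying multiplexed cis-regulated reporter constructs, reporter transcripts quantified by RT-PCR and capillary electrophoresis of fluorescent fragments. Gain or loss fitted against DMSO baseline.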

[4] = ATG_NF_kB_CIS: Attagene CIS-FACTORIAL HepG2 Assay for human Nuclear Factor Kappa B (NF-kB) (AID 2282991); settings: HepG2 Attagene cis-factorial NF-kB reporter mRNA; actives raise or lower the signal
How it was run: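 Multiplexed cis-reporter assay in transiently transfected HepG2. 24 h treatment; RNA isolated, RT-PCR, labelled fragments resolved by CE. DMSO baseline.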

[5] = ATG_NRF2_ARE_CIS: Attagene CIS-FACTORIAL HepG2 Assay for human Nuclear Factor Erythroid 2 Related Factor 2 (NFR2) response to Antioxidant Response Elements (ARE) (AID 2282992); settings: HepG2 Attagene ARE/NRF2 reporter, transcription factor activity; actives raise or lower the signal;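 as to AC50: reporter mRNA level measured by RT-PCR and capillary electrophoresis fluorescence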
How it was run: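 Readout: reporter mRNA quantified by RT-PCR plus FAM-labelled primer extension, HpaI digestion and capillary electrophoresis, 24 h after dosing transfected HepG2 cells. Gain or loss of signal is fitted bidirectionally against DMSO baseline.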

[6] = ATG_Oct_MLP_CIS: Attagene CIS-FACTORIAL HepG2 Assay for human Octamer-Binding Transcription Factor (Oct) (AID 2282993); settings: HepG2 Attagene cis-factorial Oct reporter, mRNA; actives raise or lower the signal
How it was run: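 HepG2, transient MRTU transfection, cis promoter elements; 24 h dosing; RT-PCR/CE fluorescence read-out of reporter mRNA; fit both directions vs DMSO.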

[7] = target: Cellular tumor antigen p53 (Homo sapiens) (UniProt P04637); experiment: ATG_p53_CIS: Attagene CIS-FACTORIAL HepG2 Assay for human p53 Transcription Factor (AID 2282994); settings: HepG2 p53 cis-element reporter, Attagene mRNA; actives raise or lower the signal
How it was run: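 Read-out: reporter mRNA by RT-PCR plus capillary electrophoresis with fluorescence detection. Human HepG2 liver cells carried transfected multi-reporter cis-element constructs, dosed 24 h. Gain or loss of signal fitted bidirectionally against DMSO control.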

[8] = target: human Peroxisome Proliferator-activated Receptor alpha (PPARa), PPARA (gene 5465) (UniProt Q07869); experiment: ATG_PPARa_TRANS: Attagene TRANS-FACTORIAL HepG2 Assay for human Peroxisome Proliferator-activated Receptor alpha (PPARa) (AID 2283001; active = hit-call score of the fitted dose curve at least 0.9, where 1 is the maximum;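 as to AC50: potency for gain of reporter signal over DMSO so agonist or activator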)
How it was run: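 Transfected HepG2 cells treated with test chemical for 24 h. RNA isolated, reverse-transcribed with oligo(dT), PCR-amplified, FAM-labelled and HpaI-digested. Fragments sized by capillary electrophoresis; gain-of-signal fit relative to DMSO.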

[9] = target: human Peroxisome Proliferator-activated Receptor delta (PPARd), PPARD (gene 5467) (UniProt Q03181); experiment: ATG_PPARd_TRANS: Attagene TRANS-FACTORIAL HepG2 Assay for human Peroxisome Proliferator-activated Receptor delta (PPARd) (AID 2283002; active = hit-call score of the fitted dose curve at least 0.9, where 1 is the maximum)
How it was run: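 Read-out is induced reporter mRNA, quantified by RT-PCR with fluorescent labelling and capillary electrophoresis after 24 h dosing. Cells are HepG2 transiently carrying multiple GAL4-UAS reporter units driven by exogenous NR-GAL4 chimeras; DMSO serves as baseline.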

[10] = target: Retinoic acid receptor alpha (Homo sapiens) (UniProt P10276); experiment: ATG_RARa_TRANS: Attagene TRANS-FACTORIAL HepG2 Assay for human Retinoic Acid Receptor alpha (RARa) (AID 2283005; active = hit-call score of the fitted dose curve at least 0.9, where 1 is the maximum)
How it was run: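 Reporter transcripts, measured by RT-PCR with fluorescent labeling and capillary electrophoresis after 24 h dosing, reflect activity of an exogenous human RARa–GAL4 fusion in transiently transfected HepG2. Fitted for increase relative to DMSO.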

[11] = target: Peroxisome proliferator-activated receptor gamma (Homo sapiens) (UniProt P37231); experiment: ATG_PPARg_TRANS: Attagene TRANS-FACTORIAL HepG2 Assay for human Peroxisome Proliferator-activated Receptor-gamma (PPARg) (AID 2283007; active = hit-call score of the fitted dose curve at least 0.9, where 1 is the maximum)
How it was run: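 Human hepatoma HepG2, transient MRTU transfection, 24 h treatment. mRNA reporter signal by RT-PCR plus capillary electrophoresis, fluorescence detection; fitted for increase over DMSO negative control.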

[12] = target: human Retinoic Acid Receptor gamma (RARg), RARG (gene 5916) (UniProt P13631); experiment: ATG_RARg_TRANS: Attagene TRANS-FACTORIAL HepG2 Assay for human Retinoic Acid Receptor gamma (RARg) (AID 2283009; active = hit-call score of the fitted dose curve at least 0.9, where 1 is the maximum)
How it was run: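 Readout: reporter transcript levels via RT-PCR, 6-FAM primer-extension labelling, HpaI digestion and capillary electrophoresis. Cells: HepG2 carrying transfected RARg-GAL4 chimera plus UAS reporter set. Dosing 24 h; DMSO negative control.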

[13] = target: human RAR-related Orphan Receptor beta (RORb), RORB (gene 6096) (UniProt Q92753); experiment: ATG_RORb_TRANS: Attagene TRANS-FACTORIAL HepG2 Assay for human RAR-related Orphan Receptor beta (RORb) (AID 2283010; active = hit-call score of the fitted dose curve at least 0.9, where 1 is the maximum)
How it was run: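 HepG2, transient MRTU transfection (GAL4-UAS reporters, exogenous NR-Gal4 chimeras); 24 h compound exposure; total RNA → RT-PCR → 6-FAM primer extension → HpaI digest → CE fluorescence. Positive direction vs DMSO baseline.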

[14] = BSK_3C_TissueFactor: BioMAP Diversity Plus: 3C Assay for Tissue Factor Biomarker Activity (AID 2282997); settings: BioMAP 3C HUVEC, tissue factor biomarker readout; actives raise or lower the signal
How it was run: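 After a 24 h chemical exposure of primary human umbilical vein endothelial cells, Tissue Factor levels were quantified by ELISA.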

[15] = BSK_3C_uPAR: BioMAP Diversity Plus: 3C Assay for Urokinase-type plasminogen activator receptor (uPAR) Biomarker Activity (AID 2282998); settings: BioMAP 3C HUVEC, uPAR biomarker ELISA; actives raise or lower the signal
How it was run: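 A multiplexed primary-cell system built on human umbilical vein endothelium was used, with chemical present for 24 h before reading. Cell-surface uPAR was detected by ELISA; signal change in either direction counted against DMSO.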

[16] = BSK_4H_Eotaxin3: BioMAP Diversity Plus: 4H Assay for Eotaxin 3 Biomarker Activity (AID 2283000); settings: primary human endothelial cells (HUVEC); actives raise or lower the signal
How it was run: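 Chemicals were added to human umbilical vein endothelium cultures, and Eotaxin-3 was quantified by ELISA at 24 h. Values were derived by bidirectional fitting with DMSO serving as negative control and activity baseline.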

[17] = read-out: Intercellular Adhesion Molecule 1 (ICAM1), ICAM1 (gene 3383); experiment: BSK_3C_ICAM1: BioMAP Diversity Plus: 3C Assay for Intercellular Adhesion Molecule 1 (ICAM1) Biomarker Activity (AID 2283003); settings: primary human endothelial cells (HUVEC); actives raise or lower the signal
How it was run: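 ELISA read-out of ICAM-1; HUVEC (primary human), 3C system, 24 h post-dosing; bidirectional fit vs DMSO baseline.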

[18] = BSK_3C_Proliferation: Cell Proliferation Assessment in the BioMAP Diversity Plus: 3C Assay (AID 2283006); settings: primary human endothelial cells (HUVEC);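 as to AC50: potency may reflect either rise or fall in cell number versus DMSO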
How it was run: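 HUVEC, sub-confluent; 48 h chemical exposure; 10% TCA fix, 0.1% SRB stain, A560 total protein. Gain or loss of signal fitted both directions vs DMSO control.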

[19] = target: Nuclear receptor subfamily 1 group I member 2 (Homo sapiens) (UniProt O75469); experiment: ATG_PXR_TRANS: Attagene TRANS-FACTORIAL HepG2 Assay for human Pregnane X Receptor (PXR) (AID 2283008; active = hit-call score of the fitted dose curve at least 0.9, where 1 is the maximum)
How it was run: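 Trans-factorial format: exogenous NR-Gal4 fusion activity, not endogenous factor, in transfected human HepG2 liver cells. After 24 h dosing, RNA isolated, reverse-transcribed, amplified and resolved by capillary electrophoresis; induction scored versus DMSO.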

Measured: AC50

Cellular tumor antigen p53 (Homo sapiens), sequence (P04637 whole entry, looked up): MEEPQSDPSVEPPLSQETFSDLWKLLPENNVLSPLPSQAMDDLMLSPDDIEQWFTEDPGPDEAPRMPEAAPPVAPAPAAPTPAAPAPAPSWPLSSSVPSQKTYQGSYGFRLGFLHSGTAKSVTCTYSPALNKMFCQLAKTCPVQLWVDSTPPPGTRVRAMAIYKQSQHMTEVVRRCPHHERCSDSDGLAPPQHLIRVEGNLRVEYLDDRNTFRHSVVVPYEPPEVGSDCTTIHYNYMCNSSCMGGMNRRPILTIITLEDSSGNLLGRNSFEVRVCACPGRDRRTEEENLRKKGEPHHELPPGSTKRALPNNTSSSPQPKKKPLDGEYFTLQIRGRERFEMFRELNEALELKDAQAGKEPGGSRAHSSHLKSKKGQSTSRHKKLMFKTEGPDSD
human Retinoic Acid Receptor gamma (RARg), RARG (gene 5916), sequence (P13631 whole entry, looked up, the tested form may be a part): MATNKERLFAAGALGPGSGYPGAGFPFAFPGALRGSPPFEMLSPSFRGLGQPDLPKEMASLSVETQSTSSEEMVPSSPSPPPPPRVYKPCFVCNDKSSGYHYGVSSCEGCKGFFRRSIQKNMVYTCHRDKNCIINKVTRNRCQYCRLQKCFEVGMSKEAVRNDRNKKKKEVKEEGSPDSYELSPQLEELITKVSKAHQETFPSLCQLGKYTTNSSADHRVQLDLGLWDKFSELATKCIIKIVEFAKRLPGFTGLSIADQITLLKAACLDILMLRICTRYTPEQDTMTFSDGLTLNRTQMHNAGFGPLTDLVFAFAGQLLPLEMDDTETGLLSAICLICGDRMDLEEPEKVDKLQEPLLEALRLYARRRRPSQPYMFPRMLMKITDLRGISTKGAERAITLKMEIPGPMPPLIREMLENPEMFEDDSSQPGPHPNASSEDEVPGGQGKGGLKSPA
human Peroxisome Proliferator-activated Receptor delta (PPARd), PPARD (gene 5467), sequence (Q03181 whole entry, looked up, the tested form may be a part): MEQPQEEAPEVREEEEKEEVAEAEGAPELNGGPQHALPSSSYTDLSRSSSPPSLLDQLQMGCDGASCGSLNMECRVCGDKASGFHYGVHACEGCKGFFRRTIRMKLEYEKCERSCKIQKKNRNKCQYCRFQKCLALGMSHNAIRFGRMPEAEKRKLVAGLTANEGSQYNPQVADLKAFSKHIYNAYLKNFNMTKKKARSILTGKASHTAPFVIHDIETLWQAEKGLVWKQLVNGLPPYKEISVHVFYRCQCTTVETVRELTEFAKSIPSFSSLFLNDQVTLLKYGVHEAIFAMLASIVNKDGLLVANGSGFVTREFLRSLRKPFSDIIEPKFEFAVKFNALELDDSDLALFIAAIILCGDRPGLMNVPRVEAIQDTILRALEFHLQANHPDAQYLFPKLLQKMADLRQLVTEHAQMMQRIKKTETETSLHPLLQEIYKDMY
Myc proto-oncogene protein (Homo sapiens), sequence (P01106 whole entry, looked up, the tested form may be a part): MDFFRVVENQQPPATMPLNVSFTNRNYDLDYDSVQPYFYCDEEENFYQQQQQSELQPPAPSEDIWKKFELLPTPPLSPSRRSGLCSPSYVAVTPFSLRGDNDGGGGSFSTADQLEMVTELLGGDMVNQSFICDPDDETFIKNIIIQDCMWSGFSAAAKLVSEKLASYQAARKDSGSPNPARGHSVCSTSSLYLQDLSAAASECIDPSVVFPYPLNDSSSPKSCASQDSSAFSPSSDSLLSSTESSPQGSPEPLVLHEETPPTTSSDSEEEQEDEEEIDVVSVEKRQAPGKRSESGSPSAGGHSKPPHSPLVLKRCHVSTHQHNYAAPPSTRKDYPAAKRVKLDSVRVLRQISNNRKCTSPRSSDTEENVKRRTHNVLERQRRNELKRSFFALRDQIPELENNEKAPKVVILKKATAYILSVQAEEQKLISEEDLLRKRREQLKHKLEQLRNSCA
Nuclear receptor subfamily 1 group I member 2 (Homo sapiens), sequence (O75469 whole entry, looked up, the tested form may be a part): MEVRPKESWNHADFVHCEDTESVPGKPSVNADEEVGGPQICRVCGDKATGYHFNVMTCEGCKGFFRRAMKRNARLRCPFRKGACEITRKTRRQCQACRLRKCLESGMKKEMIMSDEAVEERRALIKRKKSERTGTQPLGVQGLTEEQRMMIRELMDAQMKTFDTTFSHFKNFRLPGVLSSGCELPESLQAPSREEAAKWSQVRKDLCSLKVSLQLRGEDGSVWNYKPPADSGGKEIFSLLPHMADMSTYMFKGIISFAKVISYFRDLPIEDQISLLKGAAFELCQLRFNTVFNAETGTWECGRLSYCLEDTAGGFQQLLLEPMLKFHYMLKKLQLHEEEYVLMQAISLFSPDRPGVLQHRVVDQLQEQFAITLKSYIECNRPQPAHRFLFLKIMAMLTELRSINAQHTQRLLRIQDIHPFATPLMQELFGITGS
Retinoic acid receptor alpha (Homo sapiens), sequence (P10276 whole entry, looked up, the tested form may be a part): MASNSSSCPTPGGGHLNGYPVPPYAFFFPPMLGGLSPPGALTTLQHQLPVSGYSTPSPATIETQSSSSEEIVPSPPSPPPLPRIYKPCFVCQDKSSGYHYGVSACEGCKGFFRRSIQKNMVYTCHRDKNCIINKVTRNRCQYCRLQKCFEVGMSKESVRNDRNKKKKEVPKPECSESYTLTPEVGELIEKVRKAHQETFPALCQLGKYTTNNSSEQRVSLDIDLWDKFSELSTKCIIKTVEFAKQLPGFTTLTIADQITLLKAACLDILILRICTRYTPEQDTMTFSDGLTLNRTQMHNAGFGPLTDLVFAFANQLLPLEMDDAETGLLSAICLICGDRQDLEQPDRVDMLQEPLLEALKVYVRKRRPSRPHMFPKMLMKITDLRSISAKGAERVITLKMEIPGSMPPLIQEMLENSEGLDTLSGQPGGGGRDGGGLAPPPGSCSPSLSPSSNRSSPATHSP
human Peroxisome Proliferator-activated Receptor alpha (PPARa), PPARA (gene 5465), sequence (Q07869 whole entry, looked up, the tested form may be a part): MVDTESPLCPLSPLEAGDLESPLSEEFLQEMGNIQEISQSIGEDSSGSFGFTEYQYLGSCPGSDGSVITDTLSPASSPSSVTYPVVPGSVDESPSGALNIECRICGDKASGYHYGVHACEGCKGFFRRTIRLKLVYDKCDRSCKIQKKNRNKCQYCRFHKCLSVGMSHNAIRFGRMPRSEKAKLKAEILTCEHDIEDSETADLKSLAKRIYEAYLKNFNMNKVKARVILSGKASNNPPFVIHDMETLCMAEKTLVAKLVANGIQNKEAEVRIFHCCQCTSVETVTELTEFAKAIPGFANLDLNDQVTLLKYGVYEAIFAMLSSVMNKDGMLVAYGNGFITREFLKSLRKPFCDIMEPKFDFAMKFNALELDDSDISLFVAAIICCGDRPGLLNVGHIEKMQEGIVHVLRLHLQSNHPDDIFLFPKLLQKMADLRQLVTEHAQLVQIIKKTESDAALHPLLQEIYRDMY
Peroxisome proliferator-activated receptor gamma (Homo sapiens), sequence (P37231 whole entry, looked up): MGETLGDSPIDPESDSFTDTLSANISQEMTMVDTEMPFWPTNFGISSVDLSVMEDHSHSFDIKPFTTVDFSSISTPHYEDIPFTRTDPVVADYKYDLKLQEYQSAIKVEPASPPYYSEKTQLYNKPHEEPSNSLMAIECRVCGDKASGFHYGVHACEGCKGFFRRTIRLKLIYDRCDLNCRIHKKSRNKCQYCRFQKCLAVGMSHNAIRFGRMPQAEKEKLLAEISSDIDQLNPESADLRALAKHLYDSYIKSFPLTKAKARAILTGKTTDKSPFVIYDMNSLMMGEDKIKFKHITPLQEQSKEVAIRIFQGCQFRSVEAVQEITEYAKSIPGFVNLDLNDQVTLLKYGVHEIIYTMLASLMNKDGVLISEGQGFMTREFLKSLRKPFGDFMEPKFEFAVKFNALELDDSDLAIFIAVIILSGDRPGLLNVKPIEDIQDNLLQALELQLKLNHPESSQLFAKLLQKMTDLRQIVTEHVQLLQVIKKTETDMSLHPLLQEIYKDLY
human RAR-related Orphan Receptor beta (RORb), RORB (gene 6096), sequence (Q92753 whole entry, looked up, the tested form may be a part): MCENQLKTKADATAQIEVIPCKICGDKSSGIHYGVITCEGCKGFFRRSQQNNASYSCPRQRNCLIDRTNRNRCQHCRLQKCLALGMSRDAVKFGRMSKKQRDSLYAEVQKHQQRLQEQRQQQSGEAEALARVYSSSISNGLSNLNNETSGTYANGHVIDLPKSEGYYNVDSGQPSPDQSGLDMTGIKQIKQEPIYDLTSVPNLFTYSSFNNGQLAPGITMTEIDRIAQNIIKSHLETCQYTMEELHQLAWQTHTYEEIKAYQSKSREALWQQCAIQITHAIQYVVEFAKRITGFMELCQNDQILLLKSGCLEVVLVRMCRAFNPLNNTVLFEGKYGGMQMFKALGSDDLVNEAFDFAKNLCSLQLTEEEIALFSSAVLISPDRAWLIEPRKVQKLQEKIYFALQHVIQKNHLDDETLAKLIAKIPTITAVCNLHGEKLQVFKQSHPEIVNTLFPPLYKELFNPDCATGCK
Nuclear respiratory factor 1 (Homo sapiens), sequence (Q16656 whole entry, looked up): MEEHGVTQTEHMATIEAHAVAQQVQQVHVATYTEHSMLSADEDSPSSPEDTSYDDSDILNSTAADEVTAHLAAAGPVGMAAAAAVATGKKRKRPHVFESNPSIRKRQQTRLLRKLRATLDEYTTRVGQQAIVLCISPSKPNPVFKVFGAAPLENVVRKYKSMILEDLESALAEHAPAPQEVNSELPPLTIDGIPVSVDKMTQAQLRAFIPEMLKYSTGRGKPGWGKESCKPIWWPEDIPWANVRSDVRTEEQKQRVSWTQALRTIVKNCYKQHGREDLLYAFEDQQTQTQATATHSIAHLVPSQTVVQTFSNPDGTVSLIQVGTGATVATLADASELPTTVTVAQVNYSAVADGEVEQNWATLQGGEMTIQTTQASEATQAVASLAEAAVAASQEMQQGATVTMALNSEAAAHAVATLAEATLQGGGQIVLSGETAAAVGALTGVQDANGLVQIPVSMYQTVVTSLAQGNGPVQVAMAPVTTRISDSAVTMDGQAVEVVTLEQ

Cc1cc(O)c2c(c1)C(=O)c1cc(O)cc(O)c1C2=O
active: [2] 8.34 µM | [4] 17.4 µM | [5] 4.77 µM | [6] 8.59 µM | [8] 27.5 µM | [11] 9.51 µM
inactive: [1] | [3] | [7] | [9] | [10] | [12] | [13]

CCCCOCCOCCO
not listed: [8] | [9] | [11] | [19]
inactive: all other assays above

CCOC(=O)C=Cc1ccccc1
active: [5] 42.3 µM | [11] 25.4 µM | [19] 30.8 µM
not listed: [9] | [10]
inactive: all other assays above

CC(C)Cc1ccccc1
not listed: [11] | [12] | [14] | [15] | [16] | [17] | [18] | [19]
inactive: all other assays above

c1ccc2c(c1)-c1ccc3ccc4cccc5cc-2c1c3c45
active: [5] 0.205 µM | [14] 0.0352 µM | [15] 0.667 µM | [16] 0.981 µM
not listed: [10] | [11] | [12]
inactive: all other assays above

C#C[C@]1(O)CC[C@H]2[C@@H]3CCc4cc(O)ccc4[C@H]3CC[C@@]21C
inactive: [1] | [2] | [4] | [7] | [16] | [9] | [17] | [10] | [11] | [12] | [13]
active: [1] 152 µM and 138 µM | [2] 26.4 µM and 72.3 µM and 48.5 µM | [4] 162 µM | [7] 30 µM [middle of 4 runs] | [14] 5.38 µM | [15] 6.34 µM | [18] 4.5 µM

CC(CCO)CC(C)(C)C (stereo not drawn)
not listed: [9] | [14] | [15] | [16] | [17] | [18]
inactive: all other assays above

COc1ccc(OC)cc1
inactive: [1] | [2] | [3] | [4] | [5] | [6] | [7] | [8] | [9] | [11]

Source: PubChem BioAssay (EPA / NIEHS)
